HCV inh – qHTS Assay for Inhibitors of Hepatitis C Virus (HCV); 3.4% of 340,000 active; Huh7.5.1 HCVcc-Cre infection, luciferase reporter, 44 h; Potency, µM (doses to about 41.8 µM), for inactives: at the top dose activity change, negative = inhibition, most hits filed as inhibitors; active = well fitted inhibition curve with a large enough effect; inconclusive = small, poorly fitted or top-dose-only effect, or another doubt; inactive = no such curve, though single readings can be large or run the other way
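Infectious HCV cell culture screen: compound-treated cells (1,000/well, pre-plated 4 h) are infected with HCVcc-Cre at roughly 0.5 moi and grown 44 h. Infection is quantified by luciferase signal after 15 min substrate incubation at room temperature.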
Vaccinia mCherry – qHTS for Stage-Specific Inhibitors of Vaccinia Orthopoxvirus: mCherry Reporter Primary qHTS; Vaccinia virus mCherry reporter infection, fluorescence; Potency, µM (highest dose often 36.5 µM), inactives show at the top dose activity change, negative = inhibition, most hits filed as inhibitors; 0.63% of 310,000 active; calls by dose curve; tested in A549 cells; also: nearly all actives have a fitted effect of over 35% in size
VACV Venus inh – qHTS for Stage-Specific Inhibitors of Vaccinia Orthopoxvirus: Venus Reporter Primary qHTS. Vaccinia virus Venus reporter expression, fluorescence. Potency, µM (top dose mostly 36.5 µM), without a hit: top-dose activity change, negative = inhibition, most hits filed as inhibitors. 0.46% of 330,000 active; calls by dose curve; tested in A549 cells; also: nearly all actives have a fitted effect of over 30% in size
Numbers without * were called inactive; [ ] = another dose, or the depositor's remark. Only some compounds are listed: those with a hit (about 3.3% of all), similar ones and a draw of the others. % is scaled to controls: 0 for no effect and ±100 for the full control effect; potency is read from the fitted curve at half-maximal effect.

`COc1ccc(NC(=O)CCn2c(=O)c3cccn3c3cccnc32)c(OC)c1` gave Vaccinia mCherry -12% and VACV Venus inh 3%.
Screening O=C(CCS(=O)(=O)c1ccc(F)cc1)Nc1nnc(-c2ccc(F)cc2)o1 returned HCV inh 12%, Vaccinia mCherry 10µM* and VACV Venus inh inconclusive.
O=C(CSc1nc2ccccc2c(=O)[nH]1)Nc1ccc([N+](=O)[O-])cc1 was read as HCV inh -21%, Vaccinia mCherry inconclusive and VACV Venus inh 20µM*.
Screening Cc1cccc(OCCNc2cc(N3CCOCC3)ccc2[N+](=O)[O-])c1 returned HCV inh 10µM*, Vaccinia mCherry inconclusive and VACV Venus inh inconclusive.
For Cn1c(=O)c2c(nc(NCCc3ccccc3)n2Cc2ccc(Cl)c(Cl)c2)n(C)c1=O the results were Vaccinia mCherry -18% and VACV Venus inh -14%.
S=C(NNc1ccnc2cc(Cl)ccc12)Nc1ccc(Cl)cc1Cl was read as HCV inh 5.6µM*.
`CC(=O)c1cccc(NC(=O)/C(=C\c2cccnc2)NC(=O)c2ccco2)c1` gave HCV inh -1%, Vaccinia mCherry inactive and VACV Venus inh 6%.
`CCOC(=O)C1(Cc2ccc(OC)cc2)CCN(C(=O)CCc2cccnc2)CC1` gave HCV inh -13%, Vaccinia mCherry inactive and VACV Venus inh -17%.
`CCCCNc1nc(Nc2ccc(C)c(Cl)c2)c2cnn(C)c2n1` gave HCV inh 13µM*.
For Cc1ccccc1-c1nc(-n2ccnc2)c2ccccc2n1 the results were Vaccinia mCherry -13% and VACV Venus inh -12%.
`COc1ccc(CNc2nc3ccccc3s2)cc1OC` gave HCV inh 11µM*, Vaccinia mCherry inactive and VACV Venus inh -1%.
Screening CCC(C)NC(=O)c1sc2nc(C)c(C(=O)Nc3ccc(C)cc3C)c(-c3ccc(NC(C)=O)cc3)c2c1N (stereo not drawn) returned Vaccinia mCherry -1% and VACV Venus inh -10%.
CN1CCN(C(=O)/C=C/c2ccc(C#N)cc2)CC1 was read as HCV inh 24%, Vaccinia mCherry -13% and VACV Venus inh -4%.
For COc1cc2c(cc1NC(=O)CCC(=O)O)oc1ccccc12 the results were HCV inh inconclusive, Vaccinia mCherry -6% and VACV Venus inh -8%.
Screening O=C(CCn1c(=O)c2cccn2c2cccnc21)Nc1ccccc1C(F)(F)F returned Vaccinia mCherry -11% and VACV Venus inh -8%.
For O=C(NCCO)c1nc(NCCO)c2ccccc2n1 the results were HCV inh 9%.
For O=C(NCCC1=CCCCC1)c1cc(-c2ccccn2)nc2ccccc12 the results were HCV inh 0%, Vaccinia mCherry -7% and VACV Venus inh -14%.
`COc1ccc(C2(C(=O)c3ccccc3)C(=O)c3ccccc3C2=O)cc1` gave HCV inh 3.5µM*.
For Cc1ccc(S(=O)(=O)N2CCN(C(=O)c3ccccc3OCc3c(C)noc3C)CC2)cc1 the results were HCV inh 0.56µM*.
For CC(C)CN(CC(C)C)C(=O)c1cc(S(=O)(=O)N2CCCCC2)c[nH]1 the results were HCV inh 2%.
For COc1cc(SC)ccc1C(=O)Nc1ccncc1 the results were HCV inh -16%.
CC(C)Cn1c(N)c(C(=O)COC(=O)c2ccccc2C(=O)c2ccccc2)c(=O)n(C)c1=O was read as HCV inh 10µM*.
`S=C(NCc1ccncc1)Nc1ccc(Cl)cc1Cl` gave HCV inh -15%.
CN(C)CCCNC(=S)N(Cc1cccs1)Cc1cc2cc3c(cc2[nH]c1=O)OCCO3 was read as HCV inh 2.5µM*, Vaccinia mCherry -6% and VACV Venus inh 0%.
Screening Cc1ccccc1NC(=S)N1CCCC(c2nc3ccccc3[nH]2)C1 (stereo not drawn) returned HCV inh -24%, Vaccinia mCherry 1% and VACV Venus inh 5%.
For CCN1C(=O)[C@@H]2[C@@H](c3ccc(-c4ccc(OC)cc4)c(OC)c3)N3CCCC[C@@]3(C(=O)OC)[C@@H]2C1=O the results were HCV inh 2%, Vaccinia mCherry -6% and VACV Venus inh -22%.
Cc1cccc2c1Sc1ccc(Cl)cc1CC2N1CCNCC1 (stereo not drawn) was read as HCV inh 13µM*.
Screening CCOc1cc(CNCCSc2nnnn2C)cc(Br)c1OCc1ccc(F)cc1 returned HCV inh inconclusive, Vaccinia mCherry -12% and VACV Venus inh -25%.
`CN(CC(=O)NCC1CCCCC1)CC(=O)Nc1ccc(F)cc1` gave HCV inh 3%.

Compound activity deposited in PubChem by National Center for Advancing Translational Sciences (NCATS).
